Screens as filed in PubChem.
PfHsp90 yeast 2: reduces growth (ATP signal) of yeast expressing P. falciparum Hsp90; AID 504621; S. cerevisiae expressing PfHsp90, BacTiter-Glo ATP, 48 h; yeast lacking PDR1 and PDR3 efflux regulators; inhibition, % at 9.4 µM; actives 0.32% (n = 310,000);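 active means every replicate shows inhibition above about 80%, whatever the replicate mean, limit read from the data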
SKKanGAS inh: SKKanGAS growth inhibition; S. pyogenes SKKanGAS, kanamycin growth, BacTiter-Glo, 6 h; actives 1.3% (n = 300,000); inhibition, % at 7.5 µM; AID 1662;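 active means mean replicate score, as percent of positive control median, at least 50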;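 further: strain carries kanamycin resistance gene driven by streptokinase promoter and grows in 40 µg/ml kanamycin; loss of luminescence reflects streptokinase promoter inhibition or plain growth inhibition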
tim10-1 inh: tim10-1 yeast growth inhibition | S. cerevisiae tim10-1 ts strain growth, BacTiter-Glo, 24 h | inhibition, % at 20 µM | actives 2.2% (n = 330,000) | AID 463190;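 active means inhibition of at least 40%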;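 further: mutant grown at 25 °C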
tim23-1 inh: tim23-1 yeast growth inhibition. AID 463212. actives 1.3% (n = 330,000). S. cerevisiae tim23-1 growth, BacTiter-Glo luminescence, 24 h. inhibition, % at 20 µM;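 active means growth inhibition of the mutant yeast at or above 50%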;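 further: temperature-sensitive mutant grown at 25 °C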
V-ATPase pH: regulators of yeast V-ATPase proton transport; S. cerevisiae, pHLuorin cytosolic pH fluorescence; response, % at 10 µM; actives 0.37% (n = 350,000); AID 504577; in the data active means response mostly above about 7.3%, no sharp cut-off; inactive means mostly below about 5.4%; further: actives read high
TIM10 inh: growth inhibitors of TIM10 yeast strain. S. cerevisiae TIM10 strain growth, BacTiter-Glo luminescence, 24 h. inhibition, % at 10 µM. actives 1.4% (n = 330,000). AID 463195;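 active means inhibition of 40% or more at the single tested concentration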;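 further: wild-type TIM10 isogenic control strain grown at permissive 25 °C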
Numbers stand for hits. The list is not random: actives were taken first. Their share in the collection is about 4.6%.

What do the screens show for `CC1(C)CC(c2nc(-c3ccc(Cl)cc3)cs2)CCS1` (stereo not drawn)?
PfHsp90 yeast 2: inactive; SKKanGAS inh: 65; tim10-1 inh: inactive; tim23-1 inh: inactive; V-ATPase pH: inactive; TIM10 inh: inactive

How did O=C(Nc1ccc([N+](=O)[O-])cc1)Nc1nc(-c2ccc(Cl)s2)cs1 do in these assays?
PfHsp90 yeast 2: inactive; SKKanGAS inh: 79; V-ATPase pH: inactive

Results for C(=N\N1CCOCC1)/c1cccs1 ?
PfHsp90 yeast 2: inactive; SKKanGAS inh: inactive; tim10-1 inh: inactive; tim23-1 inh: inactive; V-ATPase pH: inactive; TIM10 inh: inactive

How did Cc1ccc(S(=O)(=O)CC(=O)c2cc(C)c(O)c(C)c2)cc1 do in these assays?
PfHsp90 yeast 2: inactive; SKKanGAS inh: inactive; tim10-1 inh: inactive; tim23-1 inh: inactive; V-ATPase pH: inactive; TIM10 inh: inactive

What do the screens show for `CC(=O)Oc1c(I)cc(I)cc1C(=O)Nc1ccc(Cl)cc1`?
SKKanGAS inh: 124; tim10-1 inh: inactive; tim23-1 inh: inactive; V-ATPase pH: inactive; TIM10 inh: inactive

How did COc1ccc(OC)c(NC(=O)C(=O)NNC(=O)COc2ccc(Br)cc2C)c1 do in these assays?
PfHsp90 yeast 2: inactive; SKKanGAS inh: 121; tim10-1 inh: inactive; tim23-1 inh: inactive; V-ATPase pH: inactive; TIM10 inh: inactive

How did Cc1ccc(-c2nc(Nc3ccc(N4CCOCC4)cc3)c3ccccc3n2)cc1 do in these assays?
PfHsp90 yeast 2: inactive; SKKanGAS inh: inactive; tim10-1 inh: inactive; tim23-1 inh: inactive; V-ATPase pH: inactive; TIM10 inh: inactive

How did COc1ccc(CNc2nc3c(c(=O)n(Cc4ccc(Br)cc4)c(=O)n3C)n2C)cc1 do in these assays?
PfHsp90 yeast 2: inactive; SKKanGAS inh: 54; tim10-1 inh: inactive; tim23-1 inh: inactive; V-ATPase pH: inactive; TIM10 inh: inactive

Results for CCCCCn1c(N2CCC(Cc3ccccc3)CC2)nc2c1c(=O)[nH]c(=O)n2C ?
PfHsp90 yeast 2: inactive; SKKanGAS inh: 93; tim10-1 inh: inactive; tim23-1 inh: inactive; V-ATPase pH: inactive; TIM10 inh: inactive

What do the screens show for `CC1CCCCN1S(=O)(=O)c1ccc(S(=O)(=O)N2CCN(C)CC2)cc1` (stereo not drawn)?
PfHsp90 yeast 2: inactive; SKKanGAS inh: inactive; tim10-1 inh: inactive; tim23-1 inh: inactive; V-ATPase pH: inactive; TIM10 inh: inactive

How did CS(=O)(=O)N(CC(=O)NCCSCc1ccccc1)c1ccccc1F do in these assays?
PfHsp90 yeast 2: inactive; SKKanGAS inh: inactive; tim10-1 inh: inactive; tim23-1 inh: inactive; V-ATPase pH: inactive; TIM10 inh: inactive

How did CN(C)C1(CNC(=S)Nc2ccccc2C(F)(F)F)CCCCC1 do in these assays?
PfHsp90 yeast 2: inactive; SKKanGAS inh: inactive; tim10-1 inh: inactive; tim23-1 inh: inactive; V-ATPase pH: inactive; TIM10 inh: inactive

Results for O=[N+]([O-])c1cc2c(cc1/C=N/NS(=O)(=O)c1ccc(Br)cc1)OCO2 ?
PfHsp90 yeast 2: inactive; SKKanGAS inh: inactive; tim10-1 inh: inactive; tim23-1 inh: inactive; V-ATPase pH: inactive; TIM10 inh: inactive

What do the screens show for `Cc1n[nH]c2c([N+](=O)[O-])c(=O)[nH]c(=O)n12`?
PfHsp90 yeast 2: inactive; V-ATPase pH: inactive

How did CC(C)CC1C(=O)N(Cc2cn(Cc3ccco3)nn2)CCS(=O)(=O)N1Cc1ccc(-c2ccccc2)cc1 (stereo not drawn) do in these assays?
V-ATPase pH: inactive

How did CN=C1S/C(=C\c2ccc(N3CCOCC3)c(F)c2)C(=O)N1C do in these assays?
SKKanGAS inh: 61; tim10-1 inh: inactive; tim23-1 inh: inactive; V-ATPase pH: inactive; TIM10 inh: inactive

Results for Cc1c(Cl)cnn1CC(=O)NC1C(=O)N2C(C(=O)O)=C(CSc3nnnn3C)CSC12 (stereo not drawn) ?
PfHsp90 yeast 2: inactive; SKKanGAS inh: 120; tim10-1 inh: inactive; tim23-1 inh: inactive; V-ATPase pH: inactive; TIM10 inh: inactive

Results for Cc1c(C(=O)Nc2cccc([N+](=O)[O-])c2)cnn1-c1ccccc1 ?
PfHsp90 yeast 2: inactive; SKKanGAS inh: inactive; tim10-1 inh: inactive; tim23-1 inh: inactive; V-ATPase pH: inactive; TIM10 inh: inactive

Results for O=C(OCC(=O)N(C1CCCCC1)C1CCCCC1)c1cnccn1 ?
PfHsp90 yeast 2: inactive; SKKanGAS inh: inactive; tim10-1 inh: inactive; tim23-1 inh: inactive; V-ATPase pH: inactive; TIM10 inh: inactive

What do the screens show for `CC1CN(Cc2ccco2)C(=S)NC1=O` (stereo not drawn)?
V-ATPase pH: inactive

Results for CN(C)/C=C1\SC(=S)N(c2ccc(Br)cc2)C1=O ?
PfHsp90 yeast 2: inactive; SKKanGAS inh: 54; tim10-1 inh: inactive; tim23-1 inh: inactive; V-ATPase pH: inactive; TIM10 inh: inactive

How did COc1ccc(CCNC(=O)c2noc(C)c2[N+](=O)[O-])cc1OC do in these assays?
PfHsp90 yeast 2: inactive; SKKanGAS inh: inactive; tim10-1 inh: inactive; tim23-1 inh: inactive; V-ATPase pH: inactive; TIM10 inh: inactive

How did CCOC(=O)Cc1csc(NS(=O)(=O)c2ccc([N+](=O)[O-])cc2)n1 do in these assays?
PfHsp90 yeast 2: inactive; SKKanGAS inh: inactive; tim10-1 inh: inactive; tim23-1 inh: inactive; V-ATPase pH: inactive; TIM10 inh: inactive

What do the screens show for `COc1cc(C(=O)NN=Cc2ccc(N(C)C)cc2)cc(OC)c1OC`?
V-ATPase pH: inactive

Results for C/C(=N/NC(=O)c1cccs1)c1c(C)[nH]n(-c2nc3ccccc3s2)c1=O ?
PfHsp90 yeast 2: inactive; SKKanGAS inh: 55; tim10-1 inh: inactive; tim23-1 inh: inactive; V-ATPase pH: inactive; TIM10 inh: inactive

How did COc1cccc(-c2noc(CCC(=O)Nc3cccnc3)n2)c1 do in these assays?
PfHsp90 yeast 2: inactive; SKKanGAS inh: inactive; tim10-1 inh: inactive; tim23-1 inh: inactive; V-ATPase pH: inactive; TIM10 inh: inactive

What do the screens show for `COC(=O)/C=C1\SC(=Nc2ccc(Cl)c(Cl)c2)NC1=O`?
PfHsp90 yeast 2: inactive; SKKanGAS inh: 73; tim10-1 inh: inactive; tim23-1 inh: inactive; V-ATPase pH: inactive; TIM10 inh: inactive

Results for CSc1nsc2nc(=O)c(/C=C3\C=Nc4ccccc43)c(N)n12 ?
PfHsp90 yeast 2: inactive; SKKanGAS inh: 50; tim10-1 inh: inactive; tim23-1 inh: inactive; V-ATPase pH: inactive; TIM10 inh: inactive

Results for O=C(NNC(=O)c1ccco1)c1cccc([N+](=O)[O-])c1 ?
PfHsp90 yeast 2: inactive; SKKanGAS inh: inactive; tim10-1 inh: inactive; tim23-1 inh: inactive; V-ATPase pH: inactive; TIM10 inh: inactive

What do the screens show for `Cc1ccc(C(=O)N2CCN(c3ccccc3Cl)CC2)cc1[N+](=O)[O-]`?
PfHsp90 yeast 2: 105; SKKanGAS inh: inactive; tim10-1 inh: inactive; tim23-1 inh: inactive; V-ATPase pH: inactive; TIM10 inh: inactive

How did COc1ccc(C)cc1NC(=O)Nc1cccc(C(=O)O)c1 do in these assays?
PfHsp90 yeast 2: inactive; SKKanGAS inh: inactive; tim10-1 inh: inactive; tim23-1 inh: inactive; V-ATPase pH: inactive; TIM10 inh: inactive
